Records with an inconclusive call do not appear. Calls of active or inactive are those of the source. How the source made its calls: active means hit-call score of the fitted dose curve at least 0.9, where 1 is the maximum; inconclusive means response in the unintended direction; inactive means score below 0.9.

The test system of this test is zebrafish Androgen Receptor (AR), gene 100005148. Description: ATG_zfAR_EcoTox2: Attagene TRANS-FACTORIAL EcoTox-2 HepG2 Assay for zebrafish Androgen Receptor (AR). The method, then:
ATG_EcoTox2 is a cell-based, multiplexed assay created by modifying the existing Attagene TRANS-FACTORIAL system to include a panel of nuclear receptors from some or all the following species: human (Homo sapiens), african clawed frog (Xenopus laevis), rainbow trout (Oncorhynchus mykiss), japanese medaka (Oryzias latipes), and zebrafish (Danio rerio). The ECOTOX2-FACTORIAL format uses HepG2, a human liver cell line, with measurements taken at 24 hours after chemical dosing in a 24-well plate. ATG_zfAR_EcoTox2 is one of 29 assay components calculated in the ATG_EcoTox2 assay. It is designed to make measurements of mRNA induction, a form of inducible reporter, as detected with fluorescence intensity signals by Reverse transcription polymerase chain reaction (RT-PCR) and Capillary electrophoresis technology.The assay endpoint ATG_zfAR_EcoTox2 was analyzed in the positive analysis fitting direction relative to DMSO as the negative control and baseline of activity. Using a type of inducible reporter, measures of mRNA for gain-of-signal activity can be used to understand the reporter gene at the transcription factor-level as they relate to the gene AR. Furthermore, this assay endpoint can be referred to as a primary readout, because this assay has produced multiple assay endpoints where this one serves a reporter gene function. To generalize the intended target to other relatable targets, this assay endpoint is annotated to the nuclear receptor intended target family, where the subfamily is steroidal.
Human liver HepG2 cells are transiently transfected with multiple reporter transcription units (MRTUs) in 6-well plates using FuGene 6 reagent (Roche; 3 ml FuGene/1 mg DNA). The MRTU constructs are regulated by a cis-regulating element (promoter). Each RTU expresses a GAL4-UAS that regulates the transcription of a nearby target reporter gene sequence. A major difference between the CIS and TRANS system is that in CIS activities of endogenous TFs are measured, whereas the TRANS assay evaluates changes in activities of exogenous, chimeric NR-Gal4 proteins. […] At the end of 24 hour incubation, total RNA was isolated using TriZol reagent (Invitrogen). The isolated RNA is then reverse-transcribed using oligo(dT) primer and Mo-MLV reverse transcriptase (Invitrogen) with DNAse I (Ambion) treatment for 30 min. The one-tenth of the produced cDNA was amplified by PCR using Taq DNA polymerase (Invitrogen) and two reporter sequence-specific primers. […] The fragments were purified using Qiaquick PCR columns (Qiagen), analyzed on an ABI 3130xL genetic analyzer (Applied Biosystems) with peak positions identified by using a set of X-rhodamine (ROX)-labeled MapMarker1000 molecular weight standards (BioVentures). […]
With `O=C(O)C(F)(F)C(F)(F)C(F)(F)C(F)(F)C(F)(F)C(F)(F)C(F)(F)F`, the result was inactive.

With `O=S(=O)(O)C(F)(F)C(F)(F)C(F)(F)C(F)(F)C(F)(F)C(F)(F)F`, the compound was called inactive. For `CCCCOCN(C(=O)CCl)c1c(CC)cccc1CC`, the compound was called inactive. In the case of `O=P(Oc1ccccc1)(Oc1ccccc1)Oc1ccccc1`, the compound was classed as inactive.

(Values after PubChem BioAssay AID2284357 (EPA ToxCast).)
